# Laboratory results reported in the supplement of paper PMC7156485.
# “And” between values parts separate entries of the source, which are not always exact repeats. Identical values can stand only once. Values without a mark were called inactive.
# Tested on: TDF
# Assay: H1.0 immunofluorescence intensity relative to DMSO (% of DMSO); higher = stronger H1.0 induction, active = 120 or more
# Settings: concentration: 10 µM; 24 h
# Method in brief: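 H1.0 nuclear intensity or cell number is expressed as percent of the plate control, with the median of replicates taken. HCC1569 and TDF cells were treated with compounds at 10 µM for 24 h at 37 °C, in triplicate, then fixed and immunostained for H1.0 with DAPI as a nuclear stain. HCC1569 values were smoothed to correct for positional effects.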
# 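Further: TDF is a line of transformed human dermal fibroblasts of mesenchymal origin.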
row,Structure (SMILES),H1.0 immunofluorescence intensity
1,CC(C)=CCC(O)C1=CC(=O)c2c(O)ccc(O)c2C1=O (configuration not stated) [Shikonin],119
2,CC1(C)SC2C(NC(=O)C(N)c3ccc(O)cc3)C(=O)N2C1C(=O)O (configuration not stated) [Amoxicillin],105
3,CC1=NN(c2ccccc2)C(=O)C1,93.5
4,"O=c1[nH]ccc2c(O)cccc12 [1,5-Isoquinolinediol]",87.9
5,CCCCN1CCC(n2c(=O)[nH]c3ccccc32)CC1.O=C(O)C(=O)O [NS 521 oxalate],86.7
6,"CN(C)C(=S)NN=C(c1ccccn1)c1ccccn1 [(Z)-di(2-pyridinyl)methanone N,N-dimethylthiosemicarbazone]",107
7,Nc1ncnc2c1ncn2C1CCCO1 (configuration not stated),99
8,CC12C=CC(=O)C=C1CCC1C2=CCC2(C)C(C(=O)CN3CCN(c4cc(N5CCCC5)nc(N5CCCC5)n4)CC3)CCC12.O=C(O)C=CC(=O)O (configuration not stated),95.3 and 98.1
9,CC=C(C)C(=O)OC1CC(C)=CC(=O)C2(C)CCC(O)(C(C)C)C12 (configuration not stated) [Lapidin],95.4
10,Oc1ccc(O)cc1 [Hydroquinone],97.3
11,O=C(CCc1ccc(O)cc1)c1c(O)cc(O)cc1O [Phloretin],96.1
12,"CCCCCC(O)CCC1C(O)CC(=O)C1CCCCCCC(=O)O (configuration not stated) [13,14-Dihydro-prostaglandin E1]",94.9
13,Clc1ccc(C(Cn2ccnc2)OCc2csc3c(Cl)cccc23)c(Cl)c1.O=[N+]([O-])O (configuration not stated),96.8
14,CCN(CC)CCNC(=O)c1ccc(NC(C)=O)cc1.Cl [N-Acetylprocainamide hydrochloride],105
15,CCOC(=O)C1=CC(OC(CC)CC)C(NC(C)=O)C(N)C1 (configuration not stated) [Oseltamivir],94
16,Nc1nc(Nc2ccccc2)nc2c1ncn2C1OC(CO)C(O)C1O (configuration not stated) [2-Phenylaminoadenosine],90

row,Structure (SMILES),H1.0 immunofluorescence intensity
1,CC(=O)O.O=C(NCC1CCCCN1)c1cc(OCC(F)(F)F)ccc1OCC(F)(F)F (configuration not stated) [Flecainide acetate],91.5
2,CC[N+](CC)(CC)CCOc1cccc(OCC[N+](CC)(CC)CC)c1OCC[N+](CC)(CC)CC.[I-].[I-].[I-] [Gallamine triethiodide],98.8
3,COc1cc(/C=C/C(=O)CC(=O)/C=C/c2ccc(O)cc2)ccc1O,98.3
4,Cc1cc(C)c(C=C2C(=O)Nc3ccccc32)[nH]1,94.2 and 92.7
5,CCCCc1oc2ccccc2c1C(=O)c1cc(I)c(OCCN(CC)CC)c(I)c1.Cl [Amiodarone hydrochloride],98.9
6,CN(CC=CC#CC(C)(C)C)Cc1cccc2ccccc12.Cl,101
7,CN1CCc2cccc3c2C1Cc1ccc(O)c(O)c1-3.Cl (configuration not stated) [Apomorphine hydrochloride hemihydrate],94.8
8,CC1CCC2(C(=O)O)CCC3(C)C(=CCC4C5(C)CCC(O)C(C)(C)C5CCC43C)C2C1C (configuration not stated) [Ursolic acid],97.5
9,COc1ccc(S(=O)(=O)N(CCO)c2ccccc2CN(C)CC=Cc2ccc(Cl)cc2)cc1,103
10,NCC1OC(OC2C(CO)OC(OC3C(O)C(N)CC(N)C3OC3OC(CN)C(O)C(O)C3N)C2O)C(N)C(O)C1O (configuration not stated) [Neomycin],100
11,"c1ccc(-c2ccccn2)nc1 [2,2'-Bipyridyl]",104
12,COc1cccc(-c2cc(=O)c3ccccc3o2)c1N,85.6 and 92.6 and 87.8
13,CC(CN1c2ccccc2Sc2ccccc21)N(C)C.Cl (configuration not stated) [Promethazine hydrochloride],109
14,Cc1nn(C)c2nc(NNC(=O)Nc3cc(Cl)nc(Cl)c3)cc(C(C)C)c12,170 (active)
15,CN1C(=O)CC(C(=O)O)C1c1cccnc1 (stereo not drawn) [Trans-4-Cotininecarboxylic acid],93.3
16,CC(=O)C1CCC2C3CC=C4CC(OS(=O)(=O)[O-])CCC4(C)C3CCC12C.[Na+] (configuration not stated) [Pregnenolone sulfate sodium],95.8
